Experimental data from PubChem BioAssay (NCATS).
Records with an inconclusive call do not appear. Activity calls are given as the source filed them. Unless noted, the call rests on the fitted dose curve; in most records, active means well fitted cell-killing curve with a large enough effect; inconclusive means small, poorly fitted or top-dose-only effect, or effect the other way; inactive means no such curve, though single readings can be large or run the other way.

Key:
[1] = Quantitative High-Throughput drug screen in 47 multiple myeloma cell lines against the NCATS MIPE library collection: PE2_PLB cell viability assay (AID 1919869); further: nearly all actives have a fitted effect of over 35% in size; further: potency means the concentration at half of the fitted maximal effect
Summary of the method: (§1)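 Myeloma cells (500/well) treated with MIPE 4.0 compounds for 48 h at 37 °C, 5% CO2. Viability read as ATP via CellTiter-Glo luminescence after 5 min at RT; DMSO-only wells = 100%, media-only = 0% viability.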

[2] = Quantitative High-Throughput drug screen in 47 multiple myeloma cell lines against the NCATS MIPE library collection: PCM6_Riken cell viability assay (AID 1919870); further: nearly all actives have a fitted effect of over 30% in size; further: potency means the concentration at half of the fitted maximal effect
Summary of the method: as §1

[3] = Quantitative High-Throughput drug screen in 47 multiple myeloma cell lines against the NCATS MIPE library collection: RPMI8226_ATCC cell viability assay (AID 1919871); further: nearly all actives have a fitted effect of over 30% in size; further: potency means the concentration at half of the fitted maximal effect
Summary of the method: as §1

[4] = Quantitative High-Throughput drug screen in 47 multiple myeloma cell lines against the NCATS MIPE library collection: OPM2_DSMZ cell viability assay (AID 1919872); further: nearly all actives have a fitted effect of over 30% in size; further: potency means the concentration at half of the fitted maximal effect
Summary of the method: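 Relative luminescence from CellTiter-Glo served as the viability signal, referenced to DMSO-treated (100%) and cell-free medium (0%) controls. Treatment lasted 48 hours at 37C with 500 cells per well.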

[5] = Quantitative High-Throughput drug screen in 47 multiple myeloma cell lines against the NCATS MIPE library collection: KMS11_JCRBsus cell viability assay (AID 1919873); further: nearly all actives have a fitted effect of over 50% in size; further: potency means the concentration at half of the fitted maximal effect
Summary of the method: as §1

[6] = Quantitative High-Throughput drug screen in 47 multiple myeloma cell lines against the NCATS MIPE library collection: KMS28BM_JCRB cell viability assay (AID 1919874); further: nearly all actives have a fitted effect of over 35% in size; further: potency means the concentration at half of the fitted maximal effect
Summary of the method: as §1

[7] = qHTS drug screen for cell cycle checkpoint inhibitors in PARPi-resistant BRCA-mutant ovarian cancer cell lines. (AID 1963452; calls by dose curve; further: potency means the concentration at half of the fitted maximal effect); conditions: PEO1/OlaR viability, CellTiter-Glo luminescence, 96 h; for Z-AUC: stronger effect = lower value
Summary of the method: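 PEO1, PEO4 and PEO1/OlaR ovarian cancer cells, 600 per well, exposed 96 h at 37C to a dilution series. Viability read by CellTiter-Glo luminescence, normalized to DMSO and empty wells; activity summarized as Z-AUC.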

[8] = qHTS for identification of novel therapeutic agents for treatment of microphthalmiaassociated transcription factor (MiT) renal cell carcinoma (RCC) (AID 1963991); conditions: CellTiter-Glo, 48 h, stronger effect = lower value
Summary of the method: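 Three TFE3-fusion RCC cell lines (UOK109, UOK124, UOK145), 500 cells/well, were exposed to the 1912-compound MIPE 4.0 library for 48 hours at 37 C. Viability was read by CellTiter-Glo luminescence, normalised to DMSO (100%) and empty wells (0%), with 11-concentration curve fits.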

[9] = Quantitative High-Throughput drug screen in 47 multiple myeloma cell lines against the NCATS MIPE library collection: UTMC2_PLB cell viability assay (AID 1919868); further: nearly all actives have a fitted effect of over 55% in size; further: potency means the concentration at half of the fitted maximal effect
Summary of the method: as §1

[10] = measured here: PEO1 parental Z-AUC
[11] = TFE3-RCC UOK109 viability, measured here: UOK109 Z-AUC
[12] = TFE3-RCC viability, measured here: UOK124 Z-AUC
[13] = TFE3-RCC viability, measured here: UOK145 Z-AUC

SMILES	Potency [1]	Potency [2]	Potency [3]	Potency [4]	Potency [5]	Potency [6]	Z-AUC [7]	Z-AUC [7, 10]	Z-AUC ([7]; measured here: PEO4 Z-AUC)	z-score [8, 11]	z-score [8, 12]	z-score [8, 13]	Potency [9]	Potency [7]
Cc1noc(NS(=O)(=O)c2ccc(N)cc2)c1C	inactive	inactive	inactive	inactive	inactive									
O[C@@H](CNC[C@H](O)[C@H]1CCc2cc(F)ccc2O1)[C@@H]1CCc2cc(F)ccc2O1	26.4 µM (active)	16.6 µM (active)	20.9 µM (active)	18.7 µM (active)	7.43 µM (active)	18.7 µM (active)								
COc1cc2nc(N3CCCN(C)CC3)nc(NC3CCN(Cc4ccccc4)CC3)c2cc1OC	2.35 µM (active)	3.72 µM (active)	9.35 µM (active)	7.43 µM (active)	4.69 µM (active)	10.5 µM (active)	0.899 (inactive)	0.933	0.922					
CCn1cc(C(=O)O)c(=O)c2cc(F)c(N3CCNCC3)cc21	inactive	inactive	inactive	inactive	inactive	inactive	0.488 (inactive)	0.343	0.192	1.12	2.59	1.26		
C1CCC(C(CC2CCCCN2)C2CCCCC2)CC1 (stereo unspecified)	18.7 µM (active)	10.5 µM (active)	11.8 µM (active)	23.5 µM (active)	8.33 µM (active)		-0.764 (inactive)	-0.095	-0.0366				13.2 µM (active)	
CC1=NN(c2ccccc2)C(=O)C1	inactive	inactive	inactive	inactive	inactive	inactive	0.285 (inactive)	0.838	1.05	-4.96	0.556	-3.3		
COC(=O)Nc1nc2ccc(C(=O)c3ccccc3)cc2[nH]1	2.96 µM (active)	5.9 µM (active)		1.48 µM (active)	0.332 µM (active)			-1.51	-1.61				2.35 µM (active)	436 nM (active)
CCCCc1oc2ccc(NS(C)(=O)=O)cc2c1C(=O)c1ccc(OCCCN(CCCC)CCCC)cc1	23.5 µM (active)	11.8 µM (active)	16.6 µM (active)	23.5 µM (active)	11.8 µM (active)	13.2 µM (active)	0.47 (inactive)	-0.173	-0.237					
CC(N)C12CC3CC(CC(C3)C1)C2 (stereo unspecified)	inactive	inactive	inactive	inactive	inactive	inactive	0.887 (inactive)	0.571	0.722	0.00344	0.654	0.503		
COc1ccccc1OCC(O)COC(N)=O (stereo unspecified)	inactive	inactive	inactive	inactive						0.0196	0.974	0.377	inactive	
Cc1ccc(S(=O)(=O)N[C@@H](Cc2ccccc2)C(=O)CCl)cc1	10.5 µM (active)	11.8 µM (active)	20.9 µM (active)	18.7 µM (active)	9.35 µM (active)	11.8 µM (active)	1.05 (inactive)	1.44	1.24					
COC(c1ccccc1)(c1ccccc1)[C@H](Oc1nc(C)cc(C)n1)C(=O)O	inactive	inactive	inactive	inactive	inactive		1.02 (inactive)	1.24	1.24	1.16	0.918	0.706	inactive	
CCn1cc(C(=O)O)c(=O)c2cc(F)c(N3CCN(C)CC3)cc21	inactive	inactive		inactive	inactive		1.22 (inactive)	0.931	1.07	0.77	0.298	0.753	inactive	
CN1CCN(c2c(F)cc3c(=O)c(C(=O)O)cn4c3c2OCN4C)CC1	inactive	inactive	inactive	inactive	inactive	inactive								
CNC(=O)c1cc(Oc2ccc(NC(=O)Nc3ccc(Cl)c(C(F)(F)F)c3)cc2)ccn1	7.43 µM (active)	7.43 µM (active)	20.9 µM (active)		20.9 µM (active)	20.9 µM (active)	0.739 (inactive)	0.309	0.253				9.35 µM (active)	
CCOCC(O)COc1ccc(NC(=O)CC[S+](C)C)cc1 (stereo unspecified)	inactive		inactive			inactive	0.72 (inactive)	0.893	1.15	0.123	0.296	0.104	inactive	
C[C@@H](CN1CC(=O)NC(=O)C1)N1CC(=O)NC(=O)C1			inactive	inactive	inactive		1.24 (inactive)	1.43	0.873				2.96 µM (active)	
Cc1cc(NS(=O)(=O)c2ccc(N)cc2)no1	inactive	inactive	inactive	inactive	inactive	inactive								
NCCCC(O)(P(=O)(O)O)P(=O)(O)O	inactive	9.35 µM (active)	inactive	inactive			0.983 (inactive)	0.814	0.863	0.263	0.663	0.216		
O=c1cc(O)c(Cl)c[nH]1	inactive	2.96 µM (active)	inactive				1.39 (inactive)	1.19	1.11					
CNS(=O)(=O)CCc1ccc2[nH]cc(C3CCN(C)CC3)c2c1	1.66 µM (active)	inactive		inactive	inactive	inactive								
